Compound activity deposited in PubChem by National Center for Advancing Translational Sciences (NCATS).
Epigenetic derep: derepresses silenced GFP reporter in murine cells; 280,000 tested, 0.2% active; Potency, µM (titrated, usually from 53.9 µM), hits mostly activators; murine LDR cells, GFP reporter derepression, 30 h; also: nearly all actives have a fitted effect of over 60% in size
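Murine LDR cells bearing a silenced CMV-driven GFP reporter were exposed to compound for 30 h at 37 C. After PBS washes, GFP-positive cells (20-120 um objects) counted by laser-scanning microplate cytometry.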
NPSR antag: antagonists of human neuropeptide S receptor cAMP signaling; Q6W5P4; CHO-NPSR cells, cAMP TR-FRET, antagonist mode; Potency, µM (top dose mostly 38.3 µM), actives largely listed as inhibitors; 220,000 tested, 1% active; AID 1461; also: nearly all actives have a fitted effect of over 50% in size
Target sequence (Q6W5P4 whole entry, looked up): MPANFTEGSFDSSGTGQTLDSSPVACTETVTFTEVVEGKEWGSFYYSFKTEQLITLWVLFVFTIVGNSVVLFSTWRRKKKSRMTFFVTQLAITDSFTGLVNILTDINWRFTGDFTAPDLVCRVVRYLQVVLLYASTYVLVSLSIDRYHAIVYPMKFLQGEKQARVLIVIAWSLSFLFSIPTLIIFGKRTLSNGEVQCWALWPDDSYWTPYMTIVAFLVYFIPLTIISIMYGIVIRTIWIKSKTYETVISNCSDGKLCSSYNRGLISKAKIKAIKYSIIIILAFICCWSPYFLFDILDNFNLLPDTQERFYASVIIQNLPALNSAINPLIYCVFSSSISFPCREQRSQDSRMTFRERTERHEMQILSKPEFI
LMNA splice mod: LMNA splicing modulation; HeLa LMNA splicing GFP/RFP minigene ratio, 48 h; Potency, µM (top dose mostly 46.1 µM), hits mostly inhibitors; 200,000 tested, 0.01% active; AID 1487; active = well fitted inhibition curve with a large enough effect in the signal ratio, with a control signal flat, not every such curve was filed as active; inconclusive = small, poorly fitted or top-dose-only effect, or effect the other way, or a change in a side signal; the % refers to the signal ratio
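S3 HeLa stable clones carrying a lamin A-EGFP splicing minigene plus DsRed2 were seeded at 600 cells/well in Opti-MEM with 2% FBS, pin-dosed and incubated 48 h at 37°C. Acumen cytometry (488 nm) gave the GFP/RFP total-intensity ratio.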
HTT cytoprotect: Huntington cell model cytoprotection by ATP luminescence; 230,000 tested, 0.14% active; Potency, µM (highest dose often 56.4 µM), most hits filed as activators; PC12 HTT-Q103 induced, cytoprotection, ATP luminescence, 40 h; also: nearly all actives have a fitted effect of over 45% in size
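Quantitative HTS on tebufenozide-induced (100 nM) PC12 cells expressing HTTQ103 exon 1–GFP; compounds tested as a concentration series; survival measured via cellular ATP.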
HTT aggregate: inhibitors of mutant huntingtin aggregate formation in PC12 cells. 220,000 tested, 1.1% active. PC12 HttQ103-GFP aggregates, Acumen cytometry, 40 h. Potency, µM (titrated, usually from 46.1 µM), most hits filed as inhibitors; also: nearly all actives have a fitted effect of over 60% in size
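Aggregate formation scored by laser-scanning cytometer (488 excitation, 500–530 emission) in lysed PC12 cells expressing Q103-GFP after 100 nM tebufenozide induction; library tested in dose series, with ATPLite reagent added in the multiplex.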
Numbers stand for hits; n = inactive; u = inconclusive; x = no result given; ! = a repeat was not active; [ ] = dose if it differs, or a comment. Hits are enriched below; roughly 1.5% of the tested compounds scored in any of these assays. Unless noted, calls follow the shape of the dose curve; as a rule, active = well fitted curve in the direction sought with a large enough effect; inconclusive = small, poorly fitted or top-dose-only effect, or another doubt; inactive = no such curve, though single readings can be large; an effect the other way counts as inactive or inconclusive.

SMILES	Epigenetic derep	NPSR antag	LMNA splice mod	HTT cytoprotect	HTT aggregate
CCc1ccc(NC(=O)C2CCCN2S(=O)(=O)c2cccc3nsnc23)cc1 (configuration not stated)	n	x	x	x	x
Nc1ccc(S(=O)(=O)NCc2nccs2)cc1	x	x	x	n[10 µM]	x
CC1=CC(C)=Nc2ccc(C)cc2N1	n	n	n	u	0.891µM!
Nc1c(C(=O)c2ccc(Cl)cc2)sc2nsc(SCCN3CCOCC3)c12	20µM	u	x	n[10 µM]	n[9.22 µM]
O=C(N/N=C/c1cccc(F)c1)c1c(O)c2ccccc2[nH]c1=O	n	n	n	n[10 µM]	u
CCCOc1ccc(CSc2nc3ccccc3[nH]2)cc1	n	n	n	n	7.9µM
COc1cccc(NC(=O)c2sc3nc(C)c(C(=O)Nc4ccc(C)cc4C)c(-c4ccco4)c3c2N)c1	n	x	x	x	x
O=C(NNC(=S)NC(=O)C12CC3CC(CC(C3)C1)C2)c1ccncc1	n	n	u	n[10 µM]	3.2µM
O=C(O)CCCC/C=C(\c1ccccc1)c1cccnc1	x	x	x	n	n
Cc1ccc(NN2C(=O)C=C(c3ccc(Cl)cc3)C2=O)cc1	n	7.94µM	u	n	n
CCOc1ccc(/C=C/c2nc(C#N)c(NC(C)c3ccccc3)o2)cc1 (configuration not stated)	n	x	x	x	x
COc1ccc(CCNC(=O)CC(c2ccccc2)c2cccc(C)c2O)cc1OC (configuration not stated)	n	1µM	n	n	n
Cc1cccc(N2CCN(C(=O)c3cn(CC(C)C)c(=O)c4c3c3ccccc3n4C)CC2)c1C	n	x	x	x	x
Cn1cnc([N+](=O)[O-])c1S(=O)(=O)c1cccc(Cl)c1	u	n	u	x	5.6µM
Cc1cc(Br)ccc1NC(=O)c1cc2c(s1)-c1ccccc1SC2	n	x	x	x	x
COc1ccc(N(C)C(=O)c2nn(-c3ccc(C)cc3)c(=O)n(C)c2=O)c(OC)c1	n	x	n	x	x
Cn1c(-[n+]2c(-c3ccccc3)cc(-c3ccccc3)cc2-c2ccccc2)nc2cc([N+](=O)[O-])ccc21	n	10µM	u	n[10 µM]	u
Cc1cccc(-n2ncc(C(=O)NCc3ccc4c(c3)OCO4)c2C2CCN(C(=O)OC(C)(C)C)CC2)c1	n	x	n	x	x
CN(Cc1c(F)cccc1Cl)c1ccc(S(=O)(=O)N2CCOCC2)cn1	n	u	u	n	3.5µM
Cc1cccc(NC(=S)N/N=C/C(C)c2ccccc2)c1C (configuration not stated)	n	n	n	n	n
CN1/C(=C\C=N\NC(=O)c2ccc(O)cc2)C(C)(C)c2ccccc21	n	n	u	n[10 µM]	n
N#CC1=C(N)C(C#N)(C#N)C(c2ccncc2)C2CN(C(=O)OCc3ccccc3)CC=C12 (configuration not stated)	n	4µM	n	n[10 µM]	n
CCCCn1c(=O)[nH]c2ccccc21	n	n	n	n	n
COc1ccc(S(=O)(=O)Nc2ccccc2C(=O)NCc2ccco2)cc1	n	n	n	n[10 µM]	n
COc1cc(Cl)nn(-c2ccccc2)c1=O	n	n	u	n[10 µM]	n
SMILES	Epigenetic derep	NPSR antag	LMNA splice mod	HTT cytoprotect	HTT aggregate
COc1cc2c(cc1OC)C1(Nc3c-2c(-c2ccccc2)nn3-c2ccccc2)C(=O)Nc2ccccc21 (configuration not stated)	n	u	n	n	n[9.22 µM]
O=C(c1ccc(C23CC4CC(CC(C4)C2)C3)o1)N1CCOCC1	n	n	n	n	5.6µM
CCOc1ccc(/C=C/c2nc(C#N)c(Nc3ccc(OCC)cc3)o2)cc1	n	x	x	x	x
N#CC(C#N)=C(Nc1ccc(F)cc1)SCc1cccc(Br)c1	n	n	u	n[10 µM]	2.24µM
O=C(Cn1c2c(sc1=O)C1c3ccccc3OCC1CS2)Nc1ccc(Cl)c(Cl)c1 (configuration not stated)	n	n	u	n[10 µM]	2.82µM
CC(=O)c1ccc(NC(=O)c2cccc(NC(=O)N3CCSc4ncccc43)c2)cc1	n	x	x	x	x
CCOC(=O)c1c(NC(=O)c2cc(=O)c3c(C)cc(C)cc3o2)sc2c1CCC2	n	x	x	x	x
O=C(C1CCCN(S(=O)(=O)c2cccc3nonc23)C1)N1CCC(Cc2ccccc2)CC1 (configuration not stated)	n	u	u	n	35µM
COCc1cc(CN2CCCC2)c(O)c2ncccc12	n	n	n	n	u
CCOc1ccc(S(=O)(=O)Nc2cc(Cl)ccc2O)cc1	n	n	u	n[10 µM]	22.4µM
O=C(O)C[C@H](S)C(=O)O	x	x	x	n[10 µM]	x
Oc1ccc(Cl)cc1N=Cc1sc2ccccc2c1Cl	n	n	x	2.2µM	u
Cc1ccc(-c2nc(NC(=O)c3nn(C)cc3[N+](=O)[O-])sc2C)cc1C	n	n	u	n	7.9µM
Cc1ccc(C(C)C)c(OCc2ccc(C(=O)N/N=C/c3ccc(O)c(O)c3)cc2)c1	n	n	u	x	n
COc1cccc(/C=N/NC(=O)c2cc3c(OC)cccc3[nH]2)c1OC	n	n	n	n[10 µM]	n
COc1ccccc1C1=NNC(=Nc2cccc(S(=O)(=O)N(C)C)c2)SC1	n	n	x	u	11µM
O=C(NN1C(=O)c2ccccc2NC1c1ccc([N+](=O)[O-])o1)c1ccccc1 (configuration not stated)	n	n	x	n	u
O=C(N/N=C/c1cc([N+](=O)[O-])ccc1O)c1cc(-c2ccccc2)nc2ccccc12	n	n	u	n[10 µM]	n
CCc1ccc(NC(=O)c2sc3nc(C)c(C(=O)Nc4ccc(C)cc4C)c(-c4ccco4)c3c2N)cc1	17.8µM	x	x	x	x
COc1ccc(-c2cccc(C3CC=CC4C3C(=O)N(Cc3ccccc3)C4c3ccc(OC)c(Cl)c3)c2)cc1 (configuration not stated)	n	10µM	x	n[10 µM]	u
O=[N+]([O-])c1ccc(O)c(N=Cc2sc3ccccc3c2O)c1	n	n	n	x	7.9µM
CCCCCCCC[n+]1c(C)n(-c2ccccc2)c2ccc(NC(C)=O)cc21	n	n	n	n	10µM
COc1ccc(N(C(=O)CCl)C(C(=O)NC2CCCCC2)c2cccnc2)cc1 (configuration not stated)	n	n	u	n[10 µM]	22µM
COc1cccc2c1C(=O)c1c(O)c3c(c(O)c1C2=O)C[C@@](O)(C(=O)CO)C[C@@H]3OC1C[C@@H](N)[C@H](O)[C@H](C)O1 (some centres not stated)	n	x	x	n	x
CN(C)c1ccc(/C=C/c2ccc3ccccc3[n+]2C)cc1	n	3.16µM	u	n[10 µM]	2.51µM
SMILES	Epigenetic derep	NPSR antag	LMNA splice mod	HTT cytoprotect	HTT aggregate
CCS(=O)(=O)N1CCC(c2nc(-c3ccc(C(F)(F)F)cc3)no2)CC1	n	n	u	n	11.2µM
CCCOc1ccc(C(=O)NNC(=S)NC(=O)c2cc(-c3ccc(Cl)cc3)nc3ccccc23)cc1	n	n	n	n	n
COc1ccc(CNC(=O)c2cnc3sc(N4CCCC4)nn3c2=O)cc1OC	n	x	n	x	x
CS(=O)(=O)N(CC(=O)NCc1ccncc1)Cc1ccc(Cl)cc1	n	n	n	n	0.63µM
Cc1ccc(CNC(=O)CCCCCn2c(=O)c3sccc3n(CC(=O)C(C)(C)C)c2=O)cc1	n	x	x	x	x
O=C(OCC(=O)N1CCN(C(=O)c2ccco2)CC1)c1cc(-c2ccco2)nc2ccccc12	n	n	n	n	n
COc1ccc(Oc2cnc3ccccc3n2)cc1	n	u	n	n	11µM
Cc1ccc(C)c(N2CCN(C(=O)c3cn(CC(C)C)c(=O)c4c3c3ccccc3n4C)CC2)c1	n	x	x	x	x
CCOC(=O)Cn1c(CN2CCN(C(c3ccccc3)c3ccccc3)CC2)nc2c1c(=O)n(C)c(=O)n2C	n	16µM	u	n[10 µM]	n
Cc1c(CCC(=O)O)c(=O)n2c([nH]c3ccccc32)c1C#N	n	n	n	n	n
